The text below walks through data of PubChem BioAssay (Tox21).

The structures appear in SMILES notation. Several values for one entry are separate records, joined by “and”; a condition that tells them apart may be missing. Equal entries are not always repeated. Records with an inconclusive call do not appear. Values without a mark were called inactive. Activity calls are given as the source filed them. Calls follow the shape of the dose curve; as a rule, active = well fitted cell-killing curve with a large enough effect in the repeat runs; inconclusive = weak or mixed curves, or effect the other way; inactive = no such curve, though single readings can be large or run the other way.
% is scaled to controls: 0 for no effect and ±100 for the full control effect; potency is read from the fitted curve at half-maximal effect.

A short description of this assay: qHTS assay to identify small molecule antagonists of the thyroid receptor (TR) signaling pathway - cell viability counter screen (AID 743064). Also: nearly all actives have a fitted effect of over 50% in size. Particulars: GH3.TRE-Luc viability, CellTiter-Fluor, 24 h; series mostly up to 70.3 µM; activity change, negative = cytotoxic: at the top concentration. The text has this: National Center for Advancing Translational Sciences [NCATS]
NIH Chemical Genomics Center [NCGC]
U.S. Environmental Protection Agency [EPA]
National Institutes of Environmental Health Sciences [NIEHS]
National Toxicology Program [NTP]
U.S. Food and Drug Administration [FDA]
Thyroid receptor (TR), a nuclear hormone receptor, plays an important role in development, proliferation, differentiation, metabolism, brain function, and cardiovascular system. […] To profile the Tox21 10K compound library in TR signaling, a cell-based GH3-TRE-Luc assay (GH3.TRE-Luc cell line, developed by the laboratory of Dr. Albertinka J. Murk, Wageningen University) was used to measure the inhibition of TR. GH3 (rat pituitary tumor) cells stably expressing a TR activity sensor consisting of two TR response elements and a luciferase reporter gene. The cytotoxicity of the Tox21 compound library against the GH3.TRE-Luc cell line was tested in parallel by measuring the cell viability using CellTiter-Fluor assay (Promega, Madison, WI) in the same wells.
Tox21 Assay Protocol Summary:
GH3.TRE-Luc cells were dispensed at 1500 cells/4 uL/well into 1536-well white solid bottom plates using a Multidrop Combi dispenser (Thermo Fisher Scientific Inc., Waltham, MA). After the assay plates were incubated at 37 C for 4 hours, 23 nL of library compound or DMSO controls was transferred to the assay plates by a pintool station (Kalypsys, San Diego, CA), followed by addition of 1 ul of T3 (1 nM, final concentration in the wells) to stimulate TR transactivation. The assay plates were incubated at 37 C for 23.5 h, and then 1 uL of CellTiter-Fluor reagent (Promega, Madision, WI) of measuring cytotoxicity was added to each well using a Bioraptr Flying Reagent Dispenser (FRD) workstation (Beckman Coulter, Indianapolis, IN, USA). The plates were incubated at 37C and 5% CO2 for additional 30 min, and fluorescence intensity was measured by a ViewLux plate reader (PerkinElmer, Shelton, CT).
Regarding `COCCC#N`, the “activity change, negative = cytotoxic” value was 0.316%.
In the case of `Clc1ccc(C(Cl)(Cl)Cl)cc1Cl`, the “activity change, negative = cytotoxic” value was 16.5%.
`O=S1OCC2C(CO1)C1(Cl)C(Cl)=C(Cl)C2(Cl)C1(Cl)Cl` (stereo not given): the Potency is 61.2 µM (active) and 54.4 µM (active).
On to `O=NN(CCO)CCO`, for which the “activity change, negative = cytotoxic” value was 14.1%.
Same read-out and setting: in the case of `CN` it was 5.14% [at 95 µM].
On the same count and under the same terms, in the case of `CC(Cc1ccc2c(c1)OCO2)NO` (stereo not given) it was 7.7% [at 95 µM]; in that of `CC1=C2C[C@H]3[C@@H](CC=C4C[C@@H](O)CC[C@@]43C)[C@@H]2CC[C@]12O[C@@H]1C[C@H](C)CN[C@H]1[C@H]2C`, -25.7%.
Regarding `O=[N+]([O-])c1cc(C(F)(F)F)c(Cl)c([N+](=O)[O-])c1Nc1ncc(C(F)(F)F)cc1Cl`, the Potency was 5.45 µM (active).
Consider `Nc1nc(N)nc(Cl)n1`, for which the “activity change, negative = cytotoxic” value was -1.53%.
For `CCC(OC(C)=O)C(CC(C)NC)(c1ccccc1)c1ccccc1` (stereo not given), the Potency was 19.5 µM (active).
With `O=[N+]([O-])C(Br)Br`, the “activity change, negative = cytotoxic” value was -16%.
Regarding `CN(C)c1ccc(N)cc1`, the Potency was 59.6 µM (active).
For the compound `OCC(Br)CBr` (stereo not given), the “activity change, negative = cytotoxic” value is 6.25% [at 95 µM].
The same measure, in the same setting: to `COc1ccc2c3c1O[C@H]1[C@H](O)CC[C@H]4[C@@H](C2)N(C)CC[C@@]341` belongs -3.37%.
`CCN(CC)CCN1C(=O)CN=C(c2ccccc2F)c2cc(Cl)ccc21`: the Potency was 29.8 µM (active).
Same read-out and setting: to `CC(=O)[O-].CC(=O)[O-].CC(=O)[O-].[Cr+3]` belongs 54.3 µM (active).
In the case of `CCCCC/C=C\C/C=C\C/C=C\C/C=C\CCCC(=O)NCC(=O)O`, the activity change, negative = cytotoxic was 12.7% [at 8.44 µM].
As to `CC(C)(C)c1ccc(OP(=O)(Oc2ccccc2)Oc2ccccc2)cc1`, the Potency is 27.5 µM (active).
For `C=Cc1cccc(CCl)c1`, the “activity change, negative = cytotoxic” value was -4.04% [at 95 µM].
Same read-out and setting: in the case of `CCCCC(CC)COC(=O)OOC(C)(C)C` (stereo not given) it was 2.44%.
Same read-out and setting: to `CC(C)C(Br)C(=O)NC(N)=O` (stereo not given) belongs 28.6%.
In the case of `Nc1ccc(N=Nc2ccccc2)cc1`, the Potency was 56.1 µM (active).
Take `Oc1cc(Cl)cc(Cl)c1`: the “activity change, negative = cytotoxic” value is -13.9% [at 95 µM].
`CC[C@H](C)[C@H]1O[C@]2(C=C[C@@H]1C)C[C@@H]1C[C@@H](C/C=C(\C)[C@@H](O[C@H]3C[C@H](OC)[C@@H](O[C@H]4C[C@H](OC)[C@@H](NC)[C@H](C)O4)[C@H](C)O3)[C@@H](C)/C=C/C=C3\CO[C@@H]4[C@H](O)C(C)=C[C@@H](C(=O)O1)[C@]34O)O2`: the Potency is 1.22 µM (active).
On to `CC(Cc1ccc(OCC(=O)O)cc1)NCC(O)c1csc(C(F)(F)F)n1` (stereo not given), for which the “activity change, negative = cytotoxic” value was -19.3%.
As for `CCN1CCC2(CC1)COc1cc3c(cc12)N(C(=O)c1ccc(-c2ccc(-c4nnc(C)o4)cc2C)cc1)CC3`, the Potency was 14.2 µM (active).
Turning to `CC1CN1` (stereo not given), the “activity change, negative = cytotoxic” value was 8.36%.
`Cc1cnc2c(C(=O)O)c(Cl)ccc2c1`: the “activity change, negative = cytotoxic” value was 3.89%.
Still for that read-out and setting: in the case of `ClC1(Cl)C2(Cl)C3(Cl)C4(Cl)C(Cl)(Cl)C5(Cl)C3(Cl)C1(Cl)C5(Cl)C24Cl` (stereo not given) it was 6.45%; in that of `CCCCc1ccccc1`, 2.41%; in that of `CSC(C)(C)/C=N/O`, -1.29%.
In the case of `CCC1(CC)C(=O)N=C(O)NC1=O`, the “activity change, negative = cytotoxic” value is 12%.
With `O=[N+]([O-])c1ccc(Cl)c(Cl)c1Cl`, the “activity change, negative = cytotoxic” value is -9.87%.
On the same count and under the same terms, in the case of `NC1CCC(CC2CCC(N)CC2)CC1` (stereo not given) it was -11.7%; in that of `COc1ccc(Cc2nccc3cc(OC)c(OC)cc23)cc1OC`, 5.46% [at 32.5 µM]; in that of `CCn1cc[n+](C)c1` (tested in a mixture with another compound), 5.46%.
For `O=C1C[C@@H]2OCC=C3CN4CC[C@]56c7ccccc7N1[C@H]5[C@H]2[C@H]3C[C@H]46`, the “activity change, negative = cytotoxic” value is -21.8%.
On the same count and under the same terms, in the case of `CNC(=O)O/N=C(\C)C(C)S(C)(=O)=O` (stereo not given) it was -1.54% [at 920 µM]; in that of `CC(=O)[O-].CC(=O)[O-].O.O.[Zn+2]`, -2.29%; in that of `CNC(C)(C)Cc1ccccc1`, 10.4% [at 32.5 µM].
